The source of these data is PubChem BioAssay (NCATS).

“And” between values parts separate entries of the source, which are not always exact repeats. Identical values can stand only once. Inconclusive results are not listed. The source holds several records for some structures; these can differ, active in one and inactive in another. The source made the active and inactive calls. Unless noted, calls follow the shape of the dose curve; as a rule, active = well fitted curve in the direction sought with a large enough effect; inconclusive = small, poorly fitted or top-dose-only effect, or another doubt; inactive = no such curve, though single readings can be large; an effect the other way counts as inactive or inconclusive.
% is scaled to controls: 0 for no effect and ±100 for the full control effect.

Sequence of Cytochrome P450 2C9 (Homo sapiens) (P11712 whole entry, looked up): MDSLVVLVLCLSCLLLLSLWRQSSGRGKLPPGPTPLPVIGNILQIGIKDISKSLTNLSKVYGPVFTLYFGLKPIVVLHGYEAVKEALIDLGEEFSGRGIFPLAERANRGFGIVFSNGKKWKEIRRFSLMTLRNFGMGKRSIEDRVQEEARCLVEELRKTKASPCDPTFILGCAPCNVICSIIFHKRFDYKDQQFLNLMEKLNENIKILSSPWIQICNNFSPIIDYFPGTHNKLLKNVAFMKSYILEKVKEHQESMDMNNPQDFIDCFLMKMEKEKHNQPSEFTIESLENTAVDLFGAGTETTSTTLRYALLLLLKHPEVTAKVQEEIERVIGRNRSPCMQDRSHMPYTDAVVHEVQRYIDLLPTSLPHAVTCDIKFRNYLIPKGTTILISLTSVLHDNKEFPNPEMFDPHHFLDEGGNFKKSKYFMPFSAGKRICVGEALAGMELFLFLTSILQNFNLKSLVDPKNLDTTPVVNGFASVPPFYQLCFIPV
Sequence of Cytochrome P450 2D6 (Homo sapiens) (P10635 whole entry, looked up): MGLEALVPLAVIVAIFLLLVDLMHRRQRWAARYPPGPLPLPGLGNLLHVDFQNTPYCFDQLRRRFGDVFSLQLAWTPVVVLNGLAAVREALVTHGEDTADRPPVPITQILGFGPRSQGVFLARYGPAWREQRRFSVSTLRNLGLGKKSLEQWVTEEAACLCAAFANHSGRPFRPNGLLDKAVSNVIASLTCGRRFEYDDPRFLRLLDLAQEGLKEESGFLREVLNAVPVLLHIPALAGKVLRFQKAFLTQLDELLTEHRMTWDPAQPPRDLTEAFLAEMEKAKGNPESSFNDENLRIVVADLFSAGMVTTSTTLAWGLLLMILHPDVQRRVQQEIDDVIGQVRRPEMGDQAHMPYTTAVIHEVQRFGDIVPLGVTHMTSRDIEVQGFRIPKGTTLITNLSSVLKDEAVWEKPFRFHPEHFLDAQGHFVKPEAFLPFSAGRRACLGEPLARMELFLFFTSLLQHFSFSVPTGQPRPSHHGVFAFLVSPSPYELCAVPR

System in the first assay: not listed separately
The experiment in a line: Primary qHTS for small molecule stabilizers of the endoplasmic reticulum resident proteome: Secreted ER Calcium Modulated Protein (SERCaMP) assay (AID 1508630). Particulars: SH-SY5Y GLuc-SERCaMP (Gaussia luciferase released on ER calcium loss) secretion, thapsigargin, luminescence; series mostly up to 38.4 µM; activity change, negative = inhibition: at the top concentration. Summed up: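 The SH-SY5Y reporter protocol was run at 3 concentrations up to 38.3 uM (primary) or 11 concentrations (follow-up): 16 h compound, 100 nM thapsigargin for 4 h, then extracellular luciferase luminescence.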
(qHTS replaces the single test concentration by a dilution series.)
Turning to `c1ccc(-c2nn3c(c2-c2ccnc4cc(OCCN5CCOCC5)ccc24)CCC3)nc1`, the “activity change, negative = inhibition” value was 6.51% (inactive). Same read-out and setting: in the case of `CCN(c1ccccc1)c1cc(NC)[n+](C)c(C)n1` it was 107% (inactive). Same read-out and setting: in the case of `CN(C)c1ccc(C2Nc3ccc4ccccc4c3C3=C2C(=O)CC(C)(C)C3)cc1Br` (stereo unspecified) it was 10.6% (inactive); in that of `O=C(Nc1ccc(F)c(C(F)(F)F)c1)Nc1nnc(-c2ccncc2)s1`, 10.7% (inactive). On the same count and under the same terms, in the case of `Nc1nc2[nH]cc(CCc3ccc(C(=O)N[C@@H](CCC(=O)O)C(=O)O)cc3)c2c(=O)[nH]1` it was -43.7% (inactive); in that of `CC1(C)CNc2cc(NC(=O)c3cccnc3NCc3ccncc3)ccc21`, 180% (inactive).

In the case of `NC(=O)c1ccc(-c2nc(-c3ccc4c(c3)OCCO4)c(-c3ccccn3)[nH]2)cc1`, the “activity change, negative = inhibition” value is 140% (inactive).

In the case of `O=C(C1CC1)N1CC[C@@H](Cn2c(-c3ccc(-c4ccc5occc5c4)cc3)nc3cnccc32)C1`, the “activity change, negative = inhibition” value was -48.4% (inactive).

Consider `Cc1ccnc(NS(=O)(=O)c2ccc(NC(=O)Nc3ccc(S(=O)(=O)Nc4nccc(C)n4)cc3)cc2)n1`, for which the “activity change, negative = inhibition” value was -54.6% (inactive). Same read-out and setting: in the case of `CS(=O)(=O)c1ccc(C(=O)Nc2ccc(Cl)c(-c3ccccn3)c2)c(Cl)c1` it was 22.5% (inactive); in that of `Cc1cc2c(F)c(Oc3ncnn4cc(OC[C@@H](C)O)c(C)c34)ccc2[nH]1`, 0% (inactive). `CC(C)(N)C(=O)N[C@H](COCc1ccccc1)C(=O)N1CCC2(CC1)CN(S(C)(=O)=O)c1ccccc12`: the “activity change, negative = inhibition” value is -73.7% (inactive). The same measure, in the same setting: the value for `C[C@@H]1CN(Cc2ccc(F)cc2)[C@@H](C)CN1C(=O)c1cc2c(C(=O)C(=O)N(C)C)cn(C)c2cc1Cl` was 156% (inactive); that for `N#CC[C@H](C1CCCC1)n1cc(-c2ncnc3[nH]ccc23)cn1` was -10.8% (inactive); that for `NC(=O)c1ccc(I)c([N+](=O)[O-])c1` was 12.2% (inactive). Same read-out and setting: the value for `CNC(=O)c1ccc(N2C(=S)N(c3ccc(C#N)c(C(F)(F)F)c3)C(=O)C2(C)C)cc1F` was 0% (inactive); that for `CCCn1c(=O)c2[nH]c(C34CC5CC3C[C@@H](C5)C4)nc2n(CCC)c1=O` was 13.5% (inactive); that for `Cc1cccc(-c2nn(C(=S)Nc3ccccc3)cc2-c2ccnc3ccccc23)n1` was 11.5% (inactive).

For a further assay, the target named is Cytochrome P450 2D6 (Homo sapiens) (UniProt P10635). The assay is described as follows: Cytochrome P450 family 2 subfamily D member 6 (CYP2D6) small molecule antagonists: luciferase biochemical (cell-free) qHTS assay (AID 1645840; active = well fitted curve in the direction sought with a large enough effect in the repeat runs; an effect the other way counts as inactive or inconclusive; also: nearly all actives have a fitted effect of over 55% in size; also: potency is read from the fitted curve at half-maximal effect). The settings on record: P450-Glo CYP2D6 enzyme, luciferin luminescence, 1 h; series mostly up to 57.4 µM; activity change, negative = inhibition: at the top concentration. Summed up:
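P450-Glo CYP2D6 system: proluciferin substrate converted by enzyme to luciferin, read by luminescence proportional to activity. Enzyme-substrate mix with compound 10 min at room temperature, then NADPH regeneration 1 h before detection reagent.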
Turning to `S=C(NCc1ccc2c(c1)OCO2)N1CCN(c2ncnc3c2oc2ccccc23)CC1`, the Potency was 4.77 µM (active). In the case of `OC[C@H](Cc1ccccc1)Nc1nc(Oc2ccc3c(c2)CCC3)nc2c1ncn2Cc1ccc(-c2ccccc2)cc1`, the “activity change, negative = inhibition” value was -0.0402% (inactive). On the same count and under the same terms, the value for `N#Cc1ccc(C(c2ccc(C#N)cc2)n2cncn2)cc1` was -14.5% (inactive). As to `OCCn1cc(-c2cnc3nnn(Cc4ccc5ncccc5c4)c3n2)cn1`, the “activity change, negative = inhibition” value is 19% (inactive). The same measure, in the same setting: the value for `O=c1[nH]c(-c2ccc(C(F)(F)F)cc2)nc2c1CSCC2` was -1.7% (inactive).

The next assay concerns the target Cytochrome P450 2C9 (Homo sapiens) (UniProt P11712). The assay is described as follows: Cytochrome P450 family 2 subfamily C member 9 (CYP2C9) small molecule antagonists: luciferase biochemical (cell-free) qHTS assay (AID 1645842; active = well fitted curve in the direction sought with a large enough effect in the repeat runs; an effect the other way counts as inactive or inconclusive; also: nearly all actives have a fitted effect of over 55% in size; also: potency is read from the fitted curve at half-maximal effect). The settings on record: P450-Glo CYP2C9 enzyme assay, luciferin luminescence; series mostly up to 57.4 µM; activity change, negative = inhibition: at the top concentration. Summed up: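 P450-Glo CYP2C9 system: proluciferin substrate with enzyme in mix containing 0.4% BSA, 10 min at room temperature, then NADPH regeneration solution added and incubated 1 h at 37C. Detection reagent stopped reaction; luminescence read after 20 min as RLU.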
Consider `S=C(NCc1ccc2c(c1)OCO2)N1CCN(c2ncnc3c2oc2ccccc23)CC1`, for which the Potency is 2.13 µM (active). With `CC(C)(N)C(=O)N[C@H](COCc1ccccc1)C(=O)N1CCC2(CC1)CN(S(C)(=O)=O)c1ccccc12`, the “activity change, negative = inhibition” value is -15.2% (inactive). Turning to `O=c1[nH]c(-c2ccc(C(F)(F)F)cc2)nc2c1CSCC2`, the Potency was 19 µM (active). Regarding `C[C@@H]1CN(Cc2ccc(F)cc2)[C@@H](C)CN1C(=O)c1cc2c(C(=O)C(=O)N(C)C)cn(C)c2cc1Cl`, the Potency is 7.56 µM (active). Consider `CCN(CC)CCCC(C)Nc1nc(C)cc(Nc2ccc3nc(C)cc(N)c3c2)n1` (stereo unspecified), for which the “activity change, negative = inhibition” value was -0.688% (inactive).

System in the next assay: not listed separately
The assay is described as follows: Primary qHTS for inhibitors of nuclear receptor binding SET domain protein 2 (NSD2) in an isogenic RCH-ACV NSD2 p.E1099K mutant (9B) (AID 1645876). Also: nearly all actives have a fitted effect of over 70% in size. Also: potency is read from the fitted curve at half-maximal effect. The settings on record: RCH-ACV (leukaemia line) NSD2 E1099K (9B) viability, CellTiter-Glo, 72 h; series mostly up to 44.9 µM; activity change, negative = viability loss: at the top concentration.
As for `S=C(NCc1ccc2c(c1)OCO2)N1CCN(c2ncnc3c2oc2ccccc23)CC1`, the Potency was 13.2 µM (active). `c1ccc(-c2nn3c(c2-c2ccnc4cc(OCCN5CCOCC5)ccc24)CCC3)nc1`: the Potency is 16.6 µM (active). In the case of `CCN(c1ccccc1)c1cc(NC)[n+](C)c(C)n1`, the “activity change, negative = viability loss” value is -7.28% (inactive). For the compound `Cc1n[nH]c(C)c1Cc1sc2c(c1C(=O)N1C[C@H](O)CO1)c(=O)n(C)c(=O)n2CC(C)C`, the Potency entry is “inactive”. `CN(C)c1ccc(C2Nc3ccc4ccccc4c3C3=C2C(=O)CC(C)(C)C3)cc1Br` (stereo unspecified): the “activity change, negative = viability loss” value is 9.75% (inactive).

Consider `O=C(Nc1ccc(F)c(C(F)(F)F)c1)Nc1nnc(-c2ccncc2)s1`, for which the result was inactive. Take `NC(=O)C1CCCc2c1[nH]c1ccc(Cl)cc21` (stereo unspecified): the “activity change, negative = viability loss” value was -18.2% (inactive). `Nc1nc2[nH]cc(CCc3ccc(C(=O)N[C@@H](CCC(=O)O)C(=O)O)cc3)c2c(=O)[nH]1`: the Potency is 0.296 µM (active). Consider `Cc1cnc(Nc2ccc(OCCN3CCCC3)cc2)nc1Nc1cccc(S(=O)(=O)NC(C)(C)C)c1`, for which the Potency is 1.83 µM (active) and 2.35 µM (active).

Turning to `CC[C@H](Nc1ncnc2nc[nH]c12)c1nc2cccc(F)c2c(=O)n1-c1ccccc1`, the Potency is 164 nM (active) and 833 nM (active); the activity change, negative = viability loss is -6.84% [at 9.23 µM] (inactive). On to `Cc1cc(SCc2sc(-c3ccc(C(F)(F)F)cc3)nc2C)ccc1OCC(=O)O`, for which the “activity change, negative = viability loss” value is -26.7% (inactive).

In the case of `CN(C)c1ccc(Nc2nc(N)n(C(=O)c3c(F)cccc3F)n2)cc1`, the Potency was 1.48 µM (active). On the same count and under the same terms, the value for `CC1(C)CNc2cc(NC(=O)c3cccnc3NCc3ccncc3)ccc21` was “inactive”.

Take `NC(=O)c1ccc(-c2nc(-c3ccc4c(c3)OCCO4)c(-c3ccccn3)[nH]2)cc1`: the “activity change, negative = viability loss” value is -7.97% (inactive). Turning to `Cc1cc([C@@H](C)Nc2ccccc2C(=O)O)c2nc(N3CCOCC3)cc(=O)n2c1`, the Potency is 2.24 µM (active) and 1.86 µM (active). Same read-out and setting: the value for `O=C(C1CC1)N1CC[C@@H](Cn2c(-c3ccc(-c4ccc5occc5c4)cc3)nc3cnccc32)C1` was 18.6 µM (active). Consider `Cc1ccnc(NS(=O)(=O)c2ccc(NC(=O)Nc3ccc(S(=O)(=O)Nc4nccc(C)n4)cc3)cc2)n1`, for which the “activity change, negative = viability loss” value is 9.62% (inactive).

Take `N#Cc1ccc(C(c2ccc(C#N)cc2)n2cncn2)cc1`: the “activity change, negative = viability loss” value is 1% (inactive). The same measure, in the same setting: in the case of `CS(=O)(=O)c1ccc(C(=O)Nc2ccc(Cl)c(-c3ccccn3)c2)c(Cl)c1` it was -15.8% (inactive). Regarding `Cc1cc2c(F)c(Oc3ncnn4cc(OC[C@@H](C)O)c(C)c34)ccc2[nH]1`, the Potency is 2.63 µM (active). For `OCCn1cc(-c2cnc3nnn(Cc4ccc5ncccc5c4)c3n2)cn1`, the outcome was inactive. For the compound `CC(C)(N)C(=O)N[C@H](COCc1ccccc1)C(=O)N1CCC2(CC1)CN(S(C)(=O)=O)c1ccccc12`, the Potency is 16.3 µM (active) and 26.3 µM (active). With `O=c1[nH]c(-c2ccc(C(F)(F)F)cc2)nc2c1CSCC2`, the Potency entry was “inactive”. As to `Cc1cc(Nc2nc(N[C@@H](C)c3ncc(F)cn3)ncc2Cl)n[nH]1`, the Potency was 2.05 µM (active) and 2.95 µM (active). On to `CS(=O)(=O)Oc1ccc2c(NC(N)=O)c(C(=O)c3ccc(Cl)cc3Cl)oc2c1`, for which the result was inactive.

Regarding `O=C(O)[C@@H](c1ccc(OCc2ccc3ccccc3n2)cc1)C1CCCC1`, the “activity change, negative = viability loss” value was -6.49% (inactive). Consider `N#CC[C@H](C1CCCC1)n1cc(-c2ncnc3[nH]ccc23)cn1`, for which the Potency is 16.3 µM (active) and 9.34 µM (active). For the compound `CC(C)(C)OC(=O)CN(Cc1ccc(Cl)cc1)Cc1ccc([N+](=O)[O-])s1`, the “activity change, negative = viability loss” value was -29.2% (inactive). Consider `NC(=O)c1ccc(I)c([N+](=O)[O-])c1`, for which the Potency was 18.6 µM (active). Turning to `CNC(=O)c1ccc(N2C(=S)N(c3ccc(C#N)c(C(F)(F)F)c3)C(=O)C2(C)C)cc1F`, the “activity change, negative = viability loss” value was -19.3% (inactive). On the same count and under the same terms, in the case of `CCCn1c(=O)c2[nH]c(C34CC5CC3C[C@@H](C5)C4)nc2n(CCC)c1=O` it was -6.19% (inactive). Turning to `COc1c(Cl)cc2c([nH]c3cnccc32)c1NC(=O)c1cccnc1C`, the Potency was 9.34 µM (active).
